Screening results (PubChem BioAssay)
CYP2C19 act: human CYP2C19 activators, primary screen, biochemical, luminescence; Cytochrome P450 2C19 (Homo sapiens), P33261; recombinant CYP2C19, luciferin-H EGE luminescence; stronger effect = higher value; 0 = fully inhibited enzyme, 1 = untreated enzyme; activation factor at 5 µM; 96,000 tested, under 10 active;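 active = activation factor of at least 2 at 5 µM in the primary screen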;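 note: 0 = wells with 2.5 mM tranylcypromine and 1 = vehicle-only wells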
Cav3 T inh: Cav3.2 calcium influx blockers – cell-based, Fluo-4 calcium fluorescence, FDSS, MLSMR library, primary screen | Voltage-dependent T-type calcium channel subunit alpha-1H (Homo sapiens), O95180 | B-score at 10 µM | actives 4% (n = 100,000) | AID 449739, 2010 | Cav3.2-expressing cells; stronger effect = lower value;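 active = single-dose well whose peak fluorescence ratio is a statistical outlier from its plate by either plate-standardised score or position-corrected B-score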
PTK2B oligo ant: antagonists of Pyk2 self-association, primary screen, Q293 cells, FERM NanoBiT luminescence, HTS | Protein-tyrosine kinase 2-beta (Homo sapiens), Q14289 | stronger effect = lower value | z-score (the deposit names both 25 µM and 10 µM) | actives 0.83% (n = 99,000);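 active = Z-score of -3 or lower, scaled per plate to the spread of control and sample wells; inactive = z-score above -3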;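 note: negative z-score means lost luminescence so less FERM oligomerization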
CYP2C9 inhib: blockers of cytochrome P450 2C9 activity – biochemical, luminescence, ADME assay, primary screen | P11712 | CYP2C9 Supersomes, luciferin-H conversion | inhibition, % at 5 µM | actives 20% (n = 96,000) | AID 777, 2007;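 active = blocking of liver enzyme CYP2C9 beyond about 50% at 5 µM, limit read from the data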
Target sequence (P11712 whole entry, looked up): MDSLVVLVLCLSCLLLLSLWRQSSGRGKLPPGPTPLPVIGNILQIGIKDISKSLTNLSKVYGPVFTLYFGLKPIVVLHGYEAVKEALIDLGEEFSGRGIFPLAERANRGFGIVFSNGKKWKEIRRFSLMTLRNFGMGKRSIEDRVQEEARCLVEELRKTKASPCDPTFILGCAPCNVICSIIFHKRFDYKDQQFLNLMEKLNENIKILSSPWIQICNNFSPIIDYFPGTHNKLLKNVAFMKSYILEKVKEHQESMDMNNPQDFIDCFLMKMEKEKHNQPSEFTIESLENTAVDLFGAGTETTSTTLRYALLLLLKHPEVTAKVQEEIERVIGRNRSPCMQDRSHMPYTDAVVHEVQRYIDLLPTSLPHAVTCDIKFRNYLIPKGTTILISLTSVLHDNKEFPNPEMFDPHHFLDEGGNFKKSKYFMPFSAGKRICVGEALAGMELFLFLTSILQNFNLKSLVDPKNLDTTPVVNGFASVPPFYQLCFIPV
CYP2C19 inh: blockers of cytochrome P450 2C19 activity – biochemical, luminescence, ADME assay, primary screen; P33261; CYP2C19 Supersomes, luciferin-H EGE luminescence, 30 min; inhibition, % at 5 µM; actives 21% (n = 96,000);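 active = CYP2C19 inhibition above a set limit at 5 µM in the primary screen, cut at about 50% in these data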;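 note: plate controls were negative control wells for no effect and 2.5 mM tranylcypromine positive control for full effect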
CYP2C9 act: human CYP2C9 activators, primary screen, biochemical, luminescence; Cytochrome P450 2C9 (Homo sapiens), P11712; recombinant CYP2C9, luciferin-H conversion; stronger effect = higher value; factor 1 = untreated enzyme, 0 = blocked; activation factor at 5 µM; actives 1.4% (n = 96,000); AID 1024, 2008;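 active = activation factor of 2 or more for CYP2C9 at a 5 µM dose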;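 note: 0 = sulfaphenazole-blocked wells and 1 = vehicle-only wells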
* hit, by the source's call; / = not tested or not shown. Only some compounds are listed: those with a hit (about 27% of all), similar ones and a draw of the others.

SMILES | CYP2C19 act | Cav3 T inh | PTK2B oligo ant | CYP2C9 inhib | CYP2C19 inh | CYP2C9 act
CCN(CC)c1ccc2cc(C(=O)Nc3ccc(-n4cnnn4)c(OC)c3)c(=O)oc2c1 | 1 | / | / | 3.6 | -2.4 | 1
Cc1c(CNCc2cccs2)c(C(=O)O)c(C)n1Cc1ccccc1 | / | -1.35 | 0.55 | / | / | /
Cc1ccc(C)c(NS(=O)(=O)c2ccc(OCC(=O)NCc3ccco3)cc2)c1 | 1 | -2.17 | -0.9 | 2.3 | -4.7 | 1
O=C(CC1CCCC1)Nc1nnc(C2CC2)s1 | 0.5 | 1.18 | -0.17 | 17.1 | 52.5* | 0.8
Cc1[nH]n(-c2ccc(F)cc2)c(=O)c1C=Nc1ccc(S(=O)(=O)N(C)C)cc1 | / | / | 0.97 | / | / | /
COc1cc(NC(=O)c2cc3cccc(OC)c3o2)cc(C(=O)Nc2cccc(C(F)(F)F)c2)c1 | / | -1.8 | / | / | / | /
Cc1nn(S(=O)(=O)c2ccccc2)c(C)c1Sc1ccc([N+](=O)[O-])cc1 | 0.4 | -3.03 | -0.48 | 35.8 | 62.3* | 0.6
CCOC(=O)c1sc2nccc(N(C)C)c2c1N=CNOCc1ccccc1 | 0.4 | -0.289 | -0.89 | 72.3* | 61.0* | 0.3
O=C(OCc1ccc2c(c1)OCO2)c1cccc(S(=O)(=O)N2CCCCC2)c1 | 0.1 | -4.35 | -1.08 | 99.3* | 92.5* | 0
O=C(COc1ccc(Cl)cc1Cl)NC(=O)N1CCCCC1 | 0.7 | 1.28 | 1.23 | 3.8 | 27.8 | 1
O=C(c1ccccc1)c1nn(-c2ccc(Cl)cc2)cc1C(=O)c1cc2ccccc2oc1=O | 0.7 | / | -0.43 | 67.2* | 26.3 | 0.3
CN(CC(=O)Nc1cccc2ccccc12)c1ccc(S(=O)(=O)N2CCOCC2)cn1 | 1.1 | -0.0701 | 0.67 | 20.1 | -14.6 | 0.8
O=C(Nc1ccccn1)[C@@H]1CCC(=O)N1C(=O)OCc1ccccc1 | 0.6 | 0.892 | 0.51 | -12.5 | 43.2 | 1.1
Cc1nc2sc(C(c3ccccc3)N3CCN(C)CC3)c(O)n2n1 (configuration not stated) | / | -0.0557 | / | / | / | /
COc1cccc(OC)c1-c1nn2c(-c3cc(-c4ccccc4)n[nH]3)nnc2s1 | 0.4 | 0.911 | -3.1* | 57.0* | 55.9* | 0.4
CCO[C@H]1OC(C(=O)Nc2ccccc2)=C[C@@H](c2ccc(C(F)(F)F)cc2)[C@@H]1CCCO | / | -2.05 | / | / | / | /
O=c1cc(-c2ccc(O)c(-c3c(O)cc(O)c4c(=O)cc(-c5ccc(O)cc5)oc34)c2)oc2cc(O)cc(O)c12 | / | 0.827 | / | / | / | /
O=C(c1ccccc1F)N1CCN(c2cccc(C(F)(F)F)c2)CC1 | 0.1 | -0.815 | 0.15 | 63.2* | 90.6* | 0.4
COc1ccc(C(C)NC(=O)C2CCCO2)cc1OC (configuration not stated) | 0.9 | 1.25 | 0.09 | -3.2 | 5.0 | 1
CC1CCCC(NS(=O)(=O)c2ccc3c(c2)OCCO3)C1C (configuration not stated) | 0 | -1.25 | -1.2 | 61.3* | 97.0* | 0.4
O=C1CCCCC1Sc1nnc(Cc2cccs2)n1CCc1ccccc1 (configuration not stated) | 0.3 | -3.31 | -0.63 | 69.7* | 67.7* | 0.3
CC(=O)NC1C(=O)N(CCc2ccccc2)c2ccc(Br)cc21 (configuration not stated) | 0.2 | / | -0.77 | 15.0 | 80.4* | 0.8
CCSc1nc2c(sc3ccccc32)c(=O)n1C(C)C | 1.1 | -2.91 | 0.13 | -23.3 | -12.4 | 1.2
COC(=O)c1ccc2c(c1)SC1=C(CCCC1=O)N2 | 0.2 | -1.77 | 0.08 | 20.1 | 82.9* | 0.8
CCOC(=O)N1CCC2(CC1)C(C#N)=C(N)Oc1c2sc2nc(C)cc(C)c12 | 0.5 | 0.332 | 0.01 | 47.2 | 45.9 | 0.5
SMILES | CYP2C19 act | Cav3 T inh | PTK2B oligo ant | CYP2C9 inhib | CYP2C19 inh | CYP2C9 act
N#Cc1c(C(F)(F)F)cc(-c2ccccc2)[nH]c1=O | 1.1 | -2.8 | 0.62 | 57.8* | -9.8 | 0.4
CCC1SC(=NC(=O)c2ccc(Cl)c(Cl)c2)NC1=O (configuration not stated) | 1 | -0.164 | 0.2 | 57.5* | -3.2 | 0.4
O=C(Cc1c(F)cccc1Cl)Nc1ccon1 | 0.8 | 1.51 | 0.39 | 77.9* | 22.8 | 0.2
COC(=O)c1ccccc1NC(=O)COC(=O)c1ccc(C)c(NC(=O)c2ccco2)c1 | 0.4 | -1.13 | -2.94 | 75.0* | 56.8* | 0.3
O=C(/C=C/c1ccc(Cl)cc1)c1cccnc1 | 0.1 | / | -1.19 | 51.7* | 93.7* | 0.5
COC(=O)c1cc2c(=O)n3ccccc3nc2n(C)c1=N | 1.1 | / | / | -23.7 | -5.7 | 1.2
COc1cc([N+](=O)[O-])cc(CN2CCCCC2)c1O | 1 | 0.387 | -1.56 | 9.1 | -0.3 | 0.9
CCCN1C2=NCCN2c2cc(C)c(C)cc21 | 1.1 | -0.00982 | 0.07 | 2.7 | -5.7 | 1
O=C(CSc1nnc(-c2ccc(S(=O)(=O)N3CCCC3)cc2)o1)NCc1ccco1 | 0.4 | 0.255 | -0.12 | 76.6* | 63.3* | 0.2
CCOC(=O)c1ccc(NC(=S)N2CCSC2c2c(F)cc(F)cc2F)cc1 (configuration not stated) | / | / | -0.66 | / | / | /
O=S(=O)(c1ccccc1Cl)N1CCC(O)(c2ccc3c(c2)OCO3)CC1 | 0 | -1.01 | -1.86 | -54.1 | 97.1* | 1.5
O=C(NCc1ccccn1)c1ccc(N2CCCC2=O)cc1 | 1.2 | 0.258 | -0.08 | -12.1 | -18.8 | 1.1
CCCNC(=O)CCC(=O)Nc1ncc(-c2ccc(C)cc2)n1C | 0.9 | 1.08 | -1.91 | 19.2 | 13.2 | 0.8
Cc1cc(Nc2c(C)n(C)n(-c3ccccc3)c2=O)n2c(nc3ccccc32)c1C#N | 0.7 | / | 1.85 | 39.6 | 26.6 | 0.6
Cc1ccc(N(C)C(=O)N2CCN(c3ccccn3)CC2)cc1 | 0.8 | 0.889 | / | 53.3* | 20.8 | 0.5
Cc1cc(C)nc(SCc2nnc(SCC(=O)N3CCCc4ccccc43)o2)n1 | 0.2 | -0.497 | 0.51 | 6.3 | 80.2* | 0.9
CC1CCCCN1Cc1c(C#N)c2ccccc2n1C (configuration not stated) | 0.5 | -0.271 | -0.31 | -2.2 | 52.4* | 1
Cc1nnc(SCc2ccc3c(c2)OCO3)s1 | 0.3 | -0.963 | -0.15 | 54.7* | 69.4* | 0.5
O=C(OCC#CCSc1nnc(-c2ccc([N+](=O)[O-])cc2)o1)c1cccs1 | 1.1 | -2.19 | 0.71 | 6.5 | -11.0 | 0.9
C#CCNc1nc(C)nc2c1nnn2Cc1ccccc1F | 0.5 | -0.14 | 1.2 | 4.5 | 52.2* | 1
